# Data as given in PubChem BioAssay (NCATS).
# Results filed as inconclusive are left out. A call without a number means that no potency is given here. Active and inactive are the calls of the source. Calls follow the shape of the dose curve; as a rule, active = well fitted curve in the direction sought with a large enough effect; inconclusive = small, poorly fitted or top-dose-only effect, or another doubt; inactive = no such curve, though single readings can be large; an effect the other way counts as inactive or inconclusive.
# Experiments:
# [1] = test system: Zika virus NS2B-NS3 protease (linked construct); assay: Primary screen NINDS Rhodamine qHTS for Zika virus inhibitors (AID 1347160); also: nearly all actives have a fitted effect of over 55% in size; also: potency is read from the fitted curve at half-maximal effect
# In short: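 Purified NS2B-NS3 protease with the NS2B hydrophilic domain joined by a flexible linker (25 nM) in 10 mM Tris-HCl pH 8.0, 0.01% Tween 20, preincubated 15 min at RT with compound; Rhodamine110 peptide substrate 1.5 µM; fluorescence change over 15 min; 4-parameter Hill fit.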
# [2] = OV-KATE Cancer Cell Toxicity qHTS against the NCATS CANVASS Library (AID 1347345); also: potency is read from the fitted curve at half-maximal effect
# In short: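 ATP content after 72 h treatment, detected by CellTiter-Glo luminescence (15min room-temperature development), reflects cell viability. Wells contained 1000 cells and received compounds at 11 concentrations.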
# [3] = HPAF-II Cancer Cell Toxicity qHTS against the NCATS CANVASS Library (AID 1347346); also: nearly all actives have a fitted effect of over 55% in size; also: potency is read from the fitted curve at half-maximal effect
# In short: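 HPAF-II cells at 1000 cells/well were treated with an 11-point concentration series for 72 hours at 37 degrees C. Viability read by CellTiter-Glo luminescence.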
# [4] = HPAF-II 24hr Apoptosis Induction qHTS against the NCATS CANVASS Library (AID 1347356)
# In short: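 HPAF-II cells (500/well) exposed to compounds in 11-point series for 24 h at 37 degrees C; caspase-3/7 activity read by Caspase-Glo luminescence after 15 min at room temperature. Doxorubicin titration as control.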
# [5] = HEK293 18hr Apoptosis Induction qHTS against the NCATS CANVASS Library (AID 1347357)
# In short: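 Luminescent caspase-3/7 signal is measured in HEK293 cells exposed for 18 hours to an 11-point concentration series; doxorubicin serves as the plate control.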
# [6] = HEK293 24hr Apoptosis Induction qHTS against the NCATS CANVASS Library (AID 1347359)
# In short: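 HEK293 cells, 500 per well, exposed to an 11-point compound series for 24 hours at 37 degrees C. Caspase 3/7 activity read by Caspase-Glo luminescence (DEVD substrate) after 15 min at room temperature.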
# [7] = qHTS for ATAD5 Agonist screened against the NCATS CANVASS Library (AID 1347367);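 also: luciferase reporter driven by ATAD5 which rises upon DNA damage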
# In short: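 Step one plated reporter cells and let them acclimate 5hr. Step two pinned compounds with MMS as positive and 0.46% DMSO as negative control. After 16hr incubation, fluorescence viability then luminescence were read.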
# [8] = MCF7 Cancer Cell Toxicity qHTS against the NCATS CANVASS Library (AID 1347369); also: potency is read from the fitted curve at half-maximal effect
# In short: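 Cytotoxicity is measured by ATP content: MCF7 cells at 500 per well receive an 11-point compound series and, after 72 hr at 37C, are lysed with CellTiterGlo for luminescence.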
# [9] = qHTS for ATAD5 Antagonist screened against the NCATS CANVASS Library (AID 1347370); also: nearly all actives have a fitted effect of over 65% in size; also: potency is read from the fitted curve at half-maximal effect
# In short: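 HEK293T cells with stably integrated ATAD5-luciferase reporter, 2000/well, 5 h attachment; compounds plus 10 µM 5-fluorouridine, 16 h at 37 °C. Luciferase luminescence read, with CellTiter-Fluor viability read first.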
# [10] = J3T Cancer Cell Toxicity qHTS against the NCATS CANVASS Library (AID 1347371); also: potency is read from the fitted curve at half-maximal effect
# In short: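 J3T dog glioma cells, 500 per well, treated 72 h at 37C with compounds (11-point qHTS); viability from ATP content by CellTiterGlo luminescence; bortezomib titration as control.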
# [11] = target: Nuclear receptor subfamily 1 group I member 3 (Homo sapiens) (UniProt Q14994); assay: qHTS for Constitutive Androstane Receptor (CAR) Antagonist screened against the NCATS CANVASS Library (AID 1347372); also: potency is read from the fitted curve at half-maximal effect
# In short: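 HepG2 cells stably carrying hCAR and CYP2B6-2.2kb luciferase reporter, 2500 cells/well, compound with 50 nM CITCO agonist for 24hr at 37C. ONE-Glo luminescence measured CAR activity; CellTiter-Fluor read viability.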
# [12] = 10-beta competent E. coli microbial cell viability qHTS against the NCATS CANVASS Library (AID 1347376); also: series mostly up to about 46 µM
# In short: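 10-beta competent E. coli (0.2 OD) were exposed overnight at 37C to compounds in an 11-point series. Viability was read as ATP-dependent BacTiter-Glo luminescence after 20 min at room temperature.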
# [13] = Inflammasome Signaling qHTS Counterscreen: IL-1-beta AlphaLISA counterscreen against the NCATS CANVASS Library (AID 1347381);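 also: cell-free check with purified IL-1β in medium and no THP-1 cells; series mostly up to about 57 µM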
# In short: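 Cell-free interference check: compounds added to medium spiked with 4 pg purified IL-1β. Anti-IL-1β acceptor beads (6 ug/mL) with 0.6 nM biotinylated antibody added for 1 h at RT, then streptavidin donor beads (24 ug/mL) for 30 min in the dark. AlphaLISA read at 680/615 nm.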
# Sequence of Nuclear receptor subfamily 1 group I member 3 (Homo sapiens) (Q14994 whole entry, looked up): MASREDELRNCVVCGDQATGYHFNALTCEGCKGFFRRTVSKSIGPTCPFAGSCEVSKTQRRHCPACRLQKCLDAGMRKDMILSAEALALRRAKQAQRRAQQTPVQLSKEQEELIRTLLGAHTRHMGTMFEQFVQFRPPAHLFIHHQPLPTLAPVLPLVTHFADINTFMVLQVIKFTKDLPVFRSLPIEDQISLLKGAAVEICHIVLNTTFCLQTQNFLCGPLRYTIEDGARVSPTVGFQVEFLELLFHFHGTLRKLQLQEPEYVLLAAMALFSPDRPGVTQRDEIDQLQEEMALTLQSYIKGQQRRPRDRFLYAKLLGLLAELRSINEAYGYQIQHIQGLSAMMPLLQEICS
Structure (SMILES),Potency [1],Potency [2],Potency [3],outcome [4],Potency [5],Potency [6],Potency [7],Potency [8],Potency [9],Potency [10],Potency [11],outcome [12],outcome [13]
Oc1ccc(/C=C2/c3cc(O)cc(O)c3C(c3ccc(O)cc3)[C@H]2c2cc(O)cc(O)c2)cc1 (stereo not given in full),27.7 µM (active),inactive,inactive,inactive,inactive,inactive,inactive,inactive,inactive,inactive,inactive,inactive,inactive
CC1=CC2=C[C@H](C)C[C@@]23OC(=C(C)C3=O)CC(C)(C)/C=C/C1=O,55.3 µM (active),0.838 µM (active),0.668 µM (active),inactive,–,–,inactive,1.65 µM (active),0.933 µM (active),0.935 µM (active),inactive,inactive,inactive
CCCCCCCCCCCCCCCC(=O)OC/C=C(\C)CCCC(C)CC(C)C(C)C (stereo not given),55.3 µM (active),inactive,0.298 µM (active),inactive,inactive,inactive,inactive,inactive,inactive,inactive,inactive,inactive,inactive
C/C(=C\[C@H](C)C(=O)CCCC1CC(=O)NC(=O)C1)[C@@H]1OC(=O)/C=C/CC/C=C/C[C@@H](O)[C@@H]1C,17.5 µM (active),2.11 µM (active),1.49 µM (active),inactive,inactive,inactive,inactive,inactive,2.34 µM (active),2.64 µM (active),3.71 µM (active),inactive,inactive
CO[C@H]1/C=C/CC[C@@H](S[C@@H]2O[C@H](CO)[C@@H](O)[C@H](O)[C@H]2O)CC(=O)O[C@@H](/C(C)=C/[C@H](C)C(=O)CCCC2CC(=O)NC(=O)C2)[C@@H](C)[C@@H]1O,inactive,3.75 µM (active),8.41 µM (active),inactive,inactive,inactive,inactive,–,4.17 µM (active),–,14.8 µM (active),inactive,inactive
C=CC(C)(C)C(=O)[C@@H](C)[C@@H]1CC[C@](C)(C=C)O1,inactive,inactive,inactive,inactive,inactive,inactive,inactive,inactive,inactive,inactive,inactive,inactive,inactive
C/C(=C\[C@H](C)C(=O)CCCC1CC(=O)NC(=O)C1)C(O)[C@@H](C)[C@H](O)C/C=C/CC/C=C/C(=O)O (stereo not given in full),55.3 µM (active),inactive,inactive,inactive,inactive,inactive,inactive,inactive,inactive,inactive,inactive,inactive,inactive
CCCCCCC[C@@H](C/C=C/CCC(=O)NCCc1c[nH]c2ccccc12)OC,49.3 µM (active),inactive,inactive,inactive,inactive,inactive,inactive,inactive,–,inactive,inactive,–,inactive
O=C1CC(c2cc(O)cc(O)c2)Oc2cc(O)ccc21 (stereo not given),34.9 µM (active),inactive,inactive,inactive,inactive,inactive,inactive,inactive,inactive,inactive,inactive,inactive,inactive
CCCCCC[C@H](CCCCC[C@@H](O)C(N)=O)OC(=O)[C@@H]1CC=CN1C(=O)c1ccccc1O,62.1 µM (active),inactive,inactive,inactive,inactive,inactive,inactive,inactive,inactive,inactive,inactive,inactive,inactive
CC12C[C@]3(O)O[C@@H](O1)[C@]1(COC(=O)c4ccccc4)[C@@H]3CC21OC1OC(CO)C(O)C(O)C1O (stereo not given in full),inactive,inactive,inactive,inactive,inactive,inactive,inactive,inactive,inactive,inactive,inactive,inactive,inactive
Oc1ccc(C2c3c(O)cc(O)cc3[C@@H]3C(c4ccc(O)cc4)c4c(O)cc(O)cc4[C@H]23)cc1 (stereo not given in full),34.9 µM (active),inactive,inactive,inactive,inactive,inactive,inactive,inactive,inactive,inactive,inactive,inactive,inactive
